Source: PubChem BioAssay (NCATS)
“And” between values parts separate entries of the source, which are not always exact repeats. Identical values can stand only once. Results filed as inconclusive are left out. The source made the active and inactive calls. Unless noted, the call rests on the fitted dose curve; in most records, active means well fitted curve in the direction sought with a large enough effect; inconclusive means small, poorly fitted or top-dose-only effect, or another doubt; inactive means no such curve, though single readings can be large; an effect the other way counts as inactive or inconclusive.

Assays:
[1] = target: Estrogen receptor (Homo sapiens) (UniProt P03372); experiment: qHTS assay for small molecule antagonists of estrogen receptor alpha signaling (AID 588513; active means well fitted curve in the direction sought with a large enough effect in the signal ratio, with a control signal flat, not every such curve was filed as active; the % refers to the signal ratio; further: potency means the concentration at half of the fitted maximal effect)
Sequence of Estrogen receptor (Homo sapiens) (P03372 whole entry, looked up): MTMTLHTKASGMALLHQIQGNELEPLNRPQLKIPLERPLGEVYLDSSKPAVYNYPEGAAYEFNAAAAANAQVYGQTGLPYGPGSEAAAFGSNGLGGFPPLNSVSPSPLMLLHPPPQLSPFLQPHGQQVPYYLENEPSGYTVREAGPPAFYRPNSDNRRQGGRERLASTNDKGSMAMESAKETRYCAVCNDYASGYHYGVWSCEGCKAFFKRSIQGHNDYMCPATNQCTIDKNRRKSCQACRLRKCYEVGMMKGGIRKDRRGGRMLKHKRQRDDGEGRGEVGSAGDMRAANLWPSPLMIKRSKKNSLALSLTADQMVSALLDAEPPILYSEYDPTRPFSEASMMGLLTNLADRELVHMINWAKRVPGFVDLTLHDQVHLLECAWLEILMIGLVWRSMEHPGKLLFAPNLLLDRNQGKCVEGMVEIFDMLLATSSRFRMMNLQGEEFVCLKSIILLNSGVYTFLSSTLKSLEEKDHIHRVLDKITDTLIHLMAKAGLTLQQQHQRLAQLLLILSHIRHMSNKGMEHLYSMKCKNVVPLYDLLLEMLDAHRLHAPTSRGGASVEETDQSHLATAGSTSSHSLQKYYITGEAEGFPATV
How it was run: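 Antagonist-mode qHTS in ER-alpha-UAS-bla HEK 293 cells: compound titration, 0.5nM estradiol for 18 h, CCF4 fluorescence, Hill-derived IC50.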

[2] = target: Estrogen receptor (Homo sapiens) (UniProt P03372); experiment: qHTS assay for small molecule agonists of estrogen receptor alpha signaling (AID 588514; calls by dose curve;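 further: 0% = vehicle only and 100% = reference agonist; nearly all actives have a fitted effect of over 70% in size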)
How it was run: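 ER-alpha-UAS-bla GripTite HEK 293 cells in medium with 2% charcoal/dextran-treated FBS were treated with compound titrations at 37 C for 18 hrs; beta-lactamase reporter read by CCF4 fluorescence after 2 hrs at RT.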

[3] = target: Peroxisome proliferator-activated receptor delta (Homo sapiens) (UniProt Q03181); experiment: qHTS assay for small molecule agonists of peroxisome proliferator-activated receptor delta signaling (AID 588534; calls by dose curve;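 further: 0% = DMSO basal wells and 100% = positive control agonist at 10 µM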)
Sequence of Peroxisome proliferator-activated receptor delta (Homo sapiens) (Q03181 whole entry, looked up): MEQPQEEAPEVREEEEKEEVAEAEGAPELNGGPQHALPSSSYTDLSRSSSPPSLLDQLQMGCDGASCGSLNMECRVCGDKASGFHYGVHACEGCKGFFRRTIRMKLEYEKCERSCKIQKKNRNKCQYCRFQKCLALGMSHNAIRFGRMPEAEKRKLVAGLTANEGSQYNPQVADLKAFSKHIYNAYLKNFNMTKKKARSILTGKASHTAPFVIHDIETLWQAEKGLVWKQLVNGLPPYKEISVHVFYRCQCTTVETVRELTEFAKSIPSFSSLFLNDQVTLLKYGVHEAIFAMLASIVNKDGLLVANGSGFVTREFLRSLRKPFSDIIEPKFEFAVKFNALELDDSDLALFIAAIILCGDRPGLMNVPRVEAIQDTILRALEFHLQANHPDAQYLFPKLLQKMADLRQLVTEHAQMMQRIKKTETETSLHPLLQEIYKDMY
How it was run: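 Cell-based beta-lactamase reporter assay run in agonist mode: cells seeded and incubated 5 hrs at 37 C, compounds added and incubated 18 hrs at 37 C. CCF4 dye fluorescence read after 2 hrs at RT; EC50 and efficacy from Hill fits.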

[4] = qHTS assay for small molecule antagonists of peroxisome proliferator-activated receptor delta signaling (AID 588535); conditions: HEK293T PPARd-UAS-bla, beta-lactamase FRET ratio, 18 h; 460 nm channel;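 further: cells co-treated with a PPAR-delta agonist as stimulator during compound exposure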
How it was run: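 Cell-based beta-lactamase assay in antagonist mode: 4000 HEK293T PPAR-delta-UAS-bla cells per well, 5 hr preincubation then 18 hr compound incubation at 37 C. IC50 obtained by Hill equation fitting.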

[5] = target: Peroxisome proliferator-activated receptor gamma (Homo sapiens) (UniProt P37231); experiment: qHTS assay for small molecule agonists of peroxisome proliferator-activated receptor gamma signaling (AID 588536; active means well fitted curve in the direction sought with a large enough effect in the signal ratio, with a control signal flat, not every such curve was filed as active; the % refers to the signal ratio;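 further: 0% = DMSO basal wells and 100% = rosiglitazone at 2 µM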)
Sequence of Peroxisome proliferator-activated receptor gamma (Homo sapiens) (P37231 whole entry, looked up): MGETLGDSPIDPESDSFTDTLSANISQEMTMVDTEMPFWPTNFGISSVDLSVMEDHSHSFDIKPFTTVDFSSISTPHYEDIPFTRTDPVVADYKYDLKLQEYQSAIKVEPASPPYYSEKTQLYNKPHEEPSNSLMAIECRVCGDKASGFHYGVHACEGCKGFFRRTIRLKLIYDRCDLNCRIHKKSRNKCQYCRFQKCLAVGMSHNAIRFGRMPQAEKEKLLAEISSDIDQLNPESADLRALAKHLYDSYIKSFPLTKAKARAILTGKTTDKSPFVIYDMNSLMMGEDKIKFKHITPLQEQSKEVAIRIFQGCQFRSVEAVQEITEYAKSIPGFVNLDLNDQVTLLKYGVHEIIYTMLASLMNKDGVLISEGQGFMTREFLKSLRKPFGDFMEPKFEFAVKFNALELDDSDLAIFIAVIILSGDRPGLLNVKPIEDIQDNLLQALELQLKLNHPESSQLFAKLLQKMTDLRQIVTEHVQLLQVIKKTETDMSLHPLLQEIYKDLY
How it was run: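 Ratiometric blue/green fluorescence (405 nm excitation; 460 and 530 nm emission) from CCF4-loaded HEK293 reporter cells serves as signal. Exposure to test compounds lasts 16 h at 37 C in medium containing 1% charcoal/dextran-treated serum.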

[6] = target: Peroxisome proliferator-activated receptor gamma (Homo sapiens) (UniProt P37231); experiment: qHTS assay for small molecule antagonists of peroxisome proliferator-activated receptor gamma signaling (AID 588537; active means well fitted inhibition curve with a large enough effect in the signal ratio, with a control signal flat, not every such curve was filed as active; the % refers to the signal ratio;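 further: reporter cells co-stimulated with 50 nM rosiglitazone agonist during compound treatment; % of control where 0% means no effect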)
How it was run: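 Inhibitors of agonist-stimulated UAS-bla reporter activity were sought in HEK293 cells; rosiglitazone (50 nM) defined full signal and DMSO baseline. Curves fitted to Hill model gave IC50 and efficacy.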

[7] = target: Vitamin D3 receptor (Homo sapiens) (UniProt P11473); experiment: qHTS assay for small molecule antagonists of vitamin D receptor signaling (AID 588541; calls by dose curve;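 further: receptor activated by calcitriol during compound treatment; series mostly up to about 77 µM; on the % scale 0 is the no-effect control and ±100 the full control effect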)
Sequence of Vitamin D3 receptor (Homo sapiens) (P11473 whole entry, looked up): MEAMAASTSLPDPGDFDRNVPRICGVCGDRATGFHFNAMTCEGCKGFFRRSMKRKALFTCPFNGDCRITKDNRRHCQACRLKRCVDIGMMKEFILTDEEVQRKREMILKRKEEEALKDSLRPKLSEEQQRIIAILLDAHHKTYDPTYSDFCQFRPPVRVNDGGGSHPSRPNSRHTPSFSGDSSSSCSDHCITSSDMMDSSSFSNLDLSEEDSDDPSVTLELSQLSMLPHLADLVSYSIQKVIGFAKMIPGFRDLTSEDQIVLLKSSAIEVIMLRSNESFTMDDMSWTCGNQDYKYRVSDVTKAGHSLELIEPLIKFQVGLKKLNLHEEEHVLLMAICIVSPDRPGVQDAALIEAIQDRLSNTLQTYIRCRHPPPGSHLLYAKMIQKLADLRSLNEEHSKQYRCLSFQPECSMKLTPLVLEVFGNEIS
How it was run: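 Antagonist-mode beta-lactamase reporter assay: HEK293T VDR-UAS-bla cells were exposed to titrated compound alongside 1-alpha,25-dihydroxyvitamin D3 at 3 nM final for 16 h. Values were normalized to the 50 nM agonist control and DMSO basal, with IC50 and efficacy from Hill equation fits.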

[8] = target: Thyroid hormone receptor beta (Homo sapiens) (UniProt P10828); experiment: qHTS assay for small molecule agonists of thyroid hormone receptor beta signaling (AID 588545; calls by dose curve)
Sequence of Thyroid hormone receptor beta (Homo sapiens) (P10828 whole entry, looked up): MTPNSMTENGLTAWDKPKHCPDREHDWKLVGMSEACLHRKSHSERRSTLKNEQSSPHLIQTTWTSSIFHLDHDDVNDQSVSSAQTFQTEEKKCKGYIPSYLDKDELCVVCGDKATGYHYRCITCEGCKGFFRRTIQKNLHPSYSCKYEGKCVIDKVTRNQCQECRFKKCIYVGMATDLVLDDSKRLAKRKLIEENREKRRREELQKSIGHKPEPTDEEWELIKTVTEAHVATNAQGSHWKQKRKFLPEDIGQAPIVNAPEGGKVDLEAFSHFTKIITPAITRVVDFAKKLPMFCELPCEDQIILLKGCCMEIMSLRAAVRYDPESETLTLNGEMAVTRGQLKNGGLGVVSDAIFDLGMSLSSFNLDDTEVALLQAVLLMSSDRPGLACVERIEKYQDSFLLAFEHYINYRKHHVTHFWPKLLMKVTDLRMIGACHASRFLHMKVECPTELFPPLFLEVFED
How it was run: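 Agonist-mode beta-lactamase reporter assay, HEK 293 cells, 2% charcoal/dextran FBS; cells plated 4 hrs, compound 18 hrs at 37 C, CCF4 2 hrs RT. Normalized to 10 nM T3 (100%) and DMSO (0%); Hill fit gives EC50, efficacy.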

[9] = qHTS assay for small molecule antagonists of retinoid X receptor alpha signaling (AID 588546; active means well fitted inhibition curve with a large enough effect in the signal ratio, with a control signal flat, not every such curve was filed as active; the % refers to the signal ratio;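 further: cells stimulated with 9-cis-retinoic acid as agonist; on the % scale 0 is the no-effect control and ±100 the full control effect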); conditions: HEK293T RXRa-UAS-bla, beta-lactamase ratio, antagonist mode; measured here: W530 green channel, cytotoxicity proxy
How it was run: (§1)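 Beta-lactamase reporter inhibition, read as CCF4 fluorescence ratio (ex 405, em 460/530 nm) after 2 h at RT. HEK293T UAS-bla cells, 2500/well, were stimulated with 9-cis-RA at 500 or 100 nM final alongside test compound for 18 h at 37 C.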

[10] = target: Retinoic acid receptor RXR-alpha (Homo sapiens) (UniProt P19793); experiment: as above; conditions: HEK293T RXRa-UAS-bla, beta-lactamase ratio, antagonist mode
Sequence of Retinoic acid receptor RXR-alpha (Homo sapiens) (P19793 whole entry, looked up): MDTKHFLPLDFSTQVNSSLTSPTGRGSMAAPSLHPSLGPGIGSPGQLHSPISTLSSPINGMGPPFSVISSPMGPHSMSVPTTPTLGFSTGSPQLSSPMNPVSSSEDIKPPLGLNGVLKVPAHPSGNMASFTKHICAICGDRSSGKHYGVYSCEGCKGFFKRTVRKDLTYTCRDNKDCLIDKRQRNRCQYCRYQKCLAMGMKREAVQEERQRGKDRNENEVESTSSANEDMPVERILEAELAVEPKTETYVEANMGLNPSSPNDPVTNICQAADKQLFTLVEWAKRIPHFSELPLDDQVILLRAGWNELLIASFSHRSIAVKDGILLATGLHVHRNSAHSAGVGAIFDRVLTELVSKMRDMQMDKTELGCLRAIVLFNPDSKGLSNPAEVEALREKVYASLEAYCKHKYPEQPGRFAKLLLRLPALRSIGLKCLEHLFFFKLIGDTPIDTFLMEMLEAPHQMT
How it was run: as §1

[11] = target: Thyroid hormone receptor beta (Homo sapiens) (UniProt P10828); experiment: qHTS assay for small molecule antagonists of thyroid hormone receptor beta signaling (AID 588547; active means well fitted inhibition curve with a large enough effect in the signal ratio, with a control signal flat, not every such curve was filed as active; the % refers to the signal ratio;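 further: cells stimulated with 0.4 nM T3 agonist during compound exposure; series mostly up to about 77 µM; on the % scale 0 is the no-effect control and ±100 the full control effect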); conditions: TR-UAS-bla HEK293, beta-lactamase ratio, antagonist mode, 18 h
How it was run: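 Inhibition of T3-driven (0.4nM final) beta-lactamase reporter activity was measured over 0.59 nM to 92 uM compound after 18 h at 37 C. The cells were GripTite HEK293 TR-UAS-bla in charcoal/dextran-stripped serum, with CCF4 ratio read-out and IC50 from Hill fits.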

[12] = qHTS assay for small molecule activators of the p53 signaling pathway (AID 651743; active means well fitted activation curve with a large enough effect in the signal ratio, not every such curve was filed as active; the % refers to the signal ratio; further: series mostly up to about 92 µM; % of control where 0% means no effect); conditions: HCT-116 p53RE-bla, beta-lactamase FRET ratio, 16 h; activation: stronger effect = higher value
How it was run: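 Screen for p53 pathway agonists uses stably transfected p53RE-bla HCT-116 cells, 4,000 per well, treated 16 h at 37 C with compounds in DMSO.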

[13] = qHTS assay for environmental chemicals that activate the Aryl hydrocarbon Receptor (AhR) signaling pathway (AID 651777); conditions: 1A2-DRE human hepatoma cells, luciferase, 24 h; activation: stronger effect = higher value; further: % of control where 0% means no effect; nearly all actives have a fitted effect of over 15% in size
How it was run: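 1A2-DRE human hepatoma reporter line; 1,200 cells/well; cmpd or DMSO 24 h, 37 C/5% CO2; One-Glo 30 min RT; luciferase lum.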

[14] = target: Peroxisome proliferator-activated receptor alpha (Homo sapiens) (UniProt Q07869); experiment: qHTS assay for small molecule agonists of the peroxisome proliferator-activated receptor alpha (PPARalpha) signaling pathway (AID 651778); conditions: PathHunter PPARalpha complementation, chemiluminescence, 6 h; max response: stronger effect = higher value; further: % of control where 0% means no effect
Sequence of Peroxisome proliferator-activated receptor alpha (Homo sapiens) (Q07869 whole entry, looked up): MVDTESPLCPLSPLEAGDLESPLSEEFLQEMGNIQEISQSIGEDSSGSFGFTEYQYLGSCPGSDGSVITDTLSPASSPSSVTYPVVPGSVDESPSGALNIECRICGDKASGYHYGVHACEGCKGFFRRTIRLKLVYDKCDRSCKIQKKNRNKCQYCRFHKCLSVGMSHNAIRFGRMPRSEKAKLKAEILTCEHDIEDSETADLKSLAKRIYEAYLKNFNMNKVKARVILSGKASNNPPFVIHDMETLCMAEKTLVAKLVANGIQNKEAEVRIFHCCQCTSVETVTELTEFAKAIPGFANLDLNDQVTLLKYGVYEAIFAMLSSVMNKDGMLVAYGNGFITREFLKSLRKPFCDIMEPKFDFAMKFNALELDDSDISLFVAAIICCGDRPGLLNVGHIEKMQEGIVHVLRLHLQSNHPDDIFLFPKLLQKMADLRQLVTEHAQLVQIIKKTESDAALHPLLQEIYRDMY
How it was run: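 Chemiluminescence from complemented enzyme reported PPARalpha activation in cells after 6 hr of compound treatment at 37 C. The detection reagent was incubated for 60 min at room temperature, and compounds were scored as agonists.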

[15] = qHTS assay for small molecule agonists of the antioxidant response element (ARE) signaling pathway measured by Nrf2-dependant transcriptional activity (AID 720636; active means well fitted curve in the direction sought with a large enough effect in the repeat runs; an effect the other way counts as inactive or inconclusive;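 further: HepG2 cells with an ARE-driven luciferase reporter; % of control where 0% means no effect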)
How it was run: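 Cells: ARE-luc HepG2 with Nrf2-responsive luciferase. Medium contained 1% dialyzed FBS. Compound exposure lasted 16 hr at 37 C and 5% CO2, followed by ONE-Glo luciferase detection.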

[16] = qHTS assay for small molecule agonists of the antioxidant response element (ARE) signaling pathway measured by Nrf2-dependant transcriptional activity - cell viability counter screen (AID 720653; active means well fitted curve in the direction sought with a large enough effect in the repeat runs; an effect the other way counts as inactive or inconclusive; further: on the % scale 0 is the no-effect control and ±100 the full control effect); conditions: ARE-bla HepG2 viability, CellTiter-Glo ATP luminescence, 16 h; max response: stronger effect = lower value
How it was run: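 Cytotoxicity counter screen: intracellular ATP quantified by CellTiter-Glo luminescence in the same ARE-bla HepG2 plates, after 16 h compound exposure and a 2 h beta-lactamase substrate step.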

[17] = qHTS assay for cell viability of HEK293 cells (AID 743288); conditions: ATP luminescence (CellTiter-Glo), 18 h; max response: stronger effect = lower value; further: on the % scale 0 is the no-effect control and ±100 the full control effect; nearly all actives have a fitted effect of over 50% in size
How it was run: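 Luminescent ATP quantitation served as the viability read-out. Cells (parental HEK293, 2,000/well) received compounds after at least 5 h at 37 C and were exposed for 18 h before a 30 min room-temperature reagent step.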

[18] = target: Nuclear receptor subfamily 1 group I member 2 (Rattus norvegicus) (UniProt Q9R1A7); experiment: qHTS assay for small molecule activators of the rat pregnane X receptor (rPXR) signaling pathway (AID 651751; call rule not given here; further: 0% is about no effect); conditions: rPXR reporter cells, luciferase (One-Glo), 24 h
Sequence of Nuclear receptor subfamily 1 group I member 2 (Rattus norvegicus) (Q9R1A7 whole entry, looked up): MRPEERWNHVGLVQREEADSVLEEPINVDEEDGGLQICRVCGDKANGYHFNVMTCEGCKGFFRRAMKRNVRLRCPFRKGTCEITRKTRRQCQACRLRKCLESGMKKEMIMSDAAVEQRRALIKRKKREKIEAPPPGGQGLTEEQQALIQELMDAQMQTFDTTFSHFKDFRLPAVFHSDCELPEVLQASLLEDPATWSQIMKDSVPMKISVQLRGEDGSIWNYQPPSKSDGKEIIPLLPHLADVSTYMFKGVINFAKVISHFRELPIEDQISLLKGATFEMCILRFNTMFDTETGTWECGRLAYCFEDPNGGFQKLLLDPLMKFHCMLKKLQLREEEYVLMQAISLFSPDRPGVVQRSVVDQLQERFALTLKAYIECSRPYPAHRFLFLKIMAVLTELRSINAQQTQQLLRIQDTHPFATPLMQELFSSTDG

[19] = qHTS assay for cell viability of the p53RE-bla HCT-116 cell line (AID 743292); further: nearly all actives have a fitted effect of over 55% in size; further: potency means the concentration at half of the fitted maximal effect
How it was run: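 HCT-116 p53RE-bla cells seeded 4,000/well; 5 h at 37 C; compound (DMSO) added; 16 h at 37 C; CellTiter-Glo added, 30 min RT; luminescence read.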

[20] = target: Retinoic acid receptor RXR-alpha (Homo sapiens) (UniProt P19793); experiment: qHTS assay for small molecule agonists of retinoid X receptor alpha signaling (AID 588544; calls by dose curve;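 further: 0% = DMSO basal wells and 100% = reference agonist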)

O=P(O)(O)CCCl
-15.9%: max response [4]
-6.38%: max response [9]
inactive: Potency [1] | Potency [2] | outcome [3] | Potency [5] | Potency [6] | Potency [7] | Potency [8] | max response [10] 5.61% | activity change % (negative = inhibition) [11] 22.1% and 18.2% | activation [12] -3.48% and 2.67% | activation [13] -0.0383% and -0.0843% | max response [14] 0.775% and -1.46% | Potency [15] | max response [16] -26.8% and 3.51% | max response [17] -9.79% and -10.1% | max response [18] -9.16% and -4.17%

Oc1ccc(C2(c3ccc(O)cc3)c3ccccc3-c3ccccc32)cc1
active: Potency [1] 15.8 µM [inhibitor] | Potency [19] 31.6 µM
inactive: Potency [2] | outcome [3] | activation [13] -0.464% | max response [14] -1.22% | Potency [15] | max response [16] -12.4% | max response [17] -3.45% | max response [18] -3.03%

CCNc1nc(NC(C)(C)C)nc(SC)n1
44.7%: max response [4]
inactive: Potency [1] | Potency [2] | outcome [3] | Potency [5] | Potency [6] | Potency [7] | Potency [20] | Potency [8] | activity change % (negative = inhibition) [11] 6.54% | activation [12] 13.8% | activation [13] 0.606% | max response [14] 1.46% | Potency [15] | max response [16] -11.3% | max response [17] -12.7% | Potency [19] | max response [18] 2.02%

COc1ccc(O)c(C(C)(C)C)c1
-10.9%: max response [9]
inactive: Potency [1] | Potency [2] | Potency [7] | Potency [20] | Potency [8] | max response [10] 7.69% | activation [12] 1.43% | activation [13] 3.77% | max response [14] 1.63% | Potency [15] | max response [16] 1.24% | max response [17] -7.51% | Potency [19] | max response [18] 3.52%

NS(=O)(=O)C(F)(F)C(F)(F)C(F)(F)C(F)(F)C(F)(F)C(F)(F)C(F)(F)C(F)(F)F
-4.16%: max response [9]
101%: max response [4]
inactive: Potency [1] | Potency [2] | outcome [3] | Potency [8] | activation [12] 13.9% | activation [13] 4% | Potency [15] | max response [16] -2.62% | max response [17] -13.7% | Potency [19] | max response [18] -9.61%

Clc1ccc([C@]2(Cn3cncn3)C[C@@H](Br)CO2)c(Cl)c1
inactive: Potency [1] | Potency [2] | outcome [3] | Potency [5] | Potency [7] | Potency [8] | max response [10] -12.9% and -9.53% | activity change % (negative = inhibition) [11] -4.77% and -5.66% | activation [12] -0.258% and -3.95% | activation [13] 3.17% and 2.53% | max response [14] -0.572% and -0.644% | Potency [15] | max response [16] -16.1% and 0.925% | max response [17] -21.9% and -13.3% | Potency [19]
-15.6% and -7.06%: max response [9]
